From PubChem BioAssay (NCI)
Compounds without any hit were thinned out: in the full panel of roughly 79,000, 15% have a hit. Rule as the data show it: active = growth inhibition above about 70%; inactive = the rest.

Tests used:
[1] = NCI Yeast Anticancer Drug Screen. Data for the rad50 strain (AID 155);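 also: 0% = growth of vehicle-only cultures of the same strain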; conditions: S. cerevisiae rad50 strain growth inhibition; at 50.0 µM; stronger effect = higher value
Procedure, shortened: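 Cells are treated with compound, grown, and their growth is then scored against vehicle-only cultures of the same repair-deficient yeast strain.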

[2] = NCI Yeast Anticancer Drug Screen. Data for the mec2-1 strain (AID 157); conditions: S. cerevisiae mec2-1 strain, at 50.0 µM, stronger effect = higher value
Procedure, shortened: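 Using mec2-1 yeast: add compound, measure growth, express inhibition versus vehicle-treated cultures.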

[3] = NCI Yeast Anticancer Drug Screen. Data for the sgs1 mgt1 strain (AID 161);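 also: 0% = growth of cultures given vehicle only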; conditions: S. cerevisiae sgs1 mgt1 strain, at 50.0 µM, stronger effect = higher value
Procedure, shortened: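 Compounds are added to genetically altered yeast, and growth is compared with cultures given vehicle alone to give percent inhibition.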

[4] = NCI Yeast Anticancer Drug Screen. Data for the cln2 rad14 strain (AID 165);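 also: 0% = growth equal to vehicle treated cultures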; conditions: S. cerevisiae cln2 rad14 strain, at 50.0 µM, stronger effect = higher value
Procedure, shortened: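 Yeast strain cln2 rad14, bearing defects in cell cycle control and DNA repair, serves as the test system; values reflect growth inhibition compared with vehicle.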

[5] = NCI Yeast Anticancer Drug Screen. Data for the bub3 strain (AID 167); conditions: S. cerevisiae bub3 mutant strain, at 50.0 µM, stronger effect = higher value
Procedure, shortened: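 Part of a panel of yeast mutants defective in DNA damage repair or cell cycle regulation. Each strain is grown with compound, and inhibition is calculated relative to solvent-treated cultures.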

[6] = NCI Yeast Anticancer Drug Screen. Data for the mlh1 rad18 strain (AID 175); conditions: S. cerevisiae mlh1 rad18 strain growth inhibition; at 50.0 µM; stronger effect = higher value
Procedure, shortened: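 Steps: expose repair-defective yeast to compound; measure growth; express inhibition against vehicle-treated controls.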

Measured: growth inhibition

Nc1nc(=O)[nH]c2n[nH]nc12
inactive: [1] -18.2% | [2] -7.15% | [3] 6.7% | [4] -3.15% | [5] -2.35% | [6] 0.2%

CCOC(=O)c1nc(C)oc1C(=O)OCC
inactive: [1] 0.85% | [2] -12.9% | [3] -14.6% | [4] -13.9% | [5] -7.3% | [6] -3.85%

O=S(=O)(OCC(F)(F)F)c1ccccc1
inactive: [1] 16.4% | [2] 8.25% | [3] 14.7% | [4] -2.8% | [5] -8.8% | [6] -10.4%

C=C1CC2OC(=O)C(=C)C2C(OC(=O)c2ccccc2)/C=C(\C)CCC1OC(=O)c1ccccc1 (stereo not drawn)
inactive: [1] -13.7% | [2] -3.25% | [3] -11.2% | [4] -39.3% | [5] -0.85% | [6] -21.4%

O=C(Nn1c(-c2ccccc2)nc2ccccc2c1=O)c1ccc([N+](=O)[O-])cc1
inactive: [1] -1.9% | [2] 14.6% | [3] 4.6% | [4] -1% | [5] 17.2% | [6] 13.9%

O=C1CCCC2=C1CC1=C(CCCC1=O)N2c1ccc([N+](=O)[O-])cc1
inactive: [1] -35.8% | [2] -30.1% | [3] -42% | [4] -10.3% | [5] 0.45% | [6] -19.3%

COc1cc(/C=C/c2ccc(/C=C/c3cc(OC)c(OC)c(OC)c3)cc2)cc(OC)c1OC
inactive: [1] 11.2% | [2] -5.65% | [3] -29.9% | [4] 1.8% | [5] -8.75% | [6] -9.9%

COc1cc2c(cc1OC)C(c1ccc([N+](=O)[O-])c(C)c1)=NCC2
inactive: [1] 28.1% | [2] -15.7% | [3] 39.5% | [4] 15.3% | [5] 19.4% | [6] 0.25%

[O-]/[N+]1=[N+](\[O-])c2ccccc2COCc2ccccc21
inactive: [1] -5.2% | [2] -12.3% | [3] -12.4% | [4] -44.5% | [5] -8.1% | [6] -14.2%

COC(=O)CNN
inactive: [1] -6.05% | [2] -19.4% | [3] -14.8% | [4] -25.1% | [5] -7.25% | [6] 7.9%

O=C(CNc1c(Cl)cccc1Cl)NC1C=Cc2ccc(S(=O)(=O)Nc3c(Cl)cccc3Cl)cc2C1=O (stereo not drawn)
inactive: [1] 36.2% | [2] 12.9% | [3] 49% | [4] 5.35% | [5] 19% | [6] 22%

COC(=O)C1=CC(O)CCC1c1ccc(OC)cc1 (stereo not drawn)
inactive: [1] -6.2% | [2] -10.7% | [3] -13.2% | [4] -5.8% | [5] -5.45% | [6] -19.2%

COc1ccc(Cc2c3cc(OC)c(OC)cc3cc[n+]2C)cc1
inactive: [1] -0.05% | [2] -28.4% | [3] -17.9% | [4] -2.45% | [5] -10.8% | [6] -6.15%

COC(=O)N/N=C(/CC1(O)C(=O)Nc2ccc([N+](=O)[O-])cc21)c1ccccc1 (stereo not drawn)
inactive: [1] 48.3% | [2] 34.2% | [3] 36.5% | [4] -3.2% | [5] 0.35% | [6] 40.8%

O=c1c2c(nc3n1CCC3)OC(c1ccccc1)C2 (stereo not drawn)
inactive: [1] 0.4% | [2] 4.3% | [3] -5.9% | [4] -44.8% | [5] -2.95% | [6] 12.6%

COC(=O)[C@@H](CO)NC(=O)OC(C)(C)C
inactive: [1] -27.6% | [2] -15% | [3] -24.1% | [4] 21.6% | [5] 9.4% | [6] -12.8%

O=CC(Cc1ccccc1)C(=O)CCc1ccccc1.[Cu+2] (stereo not drawn)
inactive: [1] 40.1% | [2] 13.9% | [3] 4.95% | [4] -48.6% | [5] 0.4% | [6] 2.55%

CN/N=C(/CC(=O)c1sc(NNC(C)=O)nc1C)C(=O)Nc1ccc(OC)cc1OC
inactive: [1] 15.7% | [2] -14.5% | [3] 3.2% | [4] 15.4% | [5] 15% | [6] -2.15%

CC(C)CCOC(=O)C(O)C(O)C(=O)OCCC(C)C (stereo not drawn)
inactive: [1] 14.2% | [2] 12.5% | [3] -3.05% | [4] -39% | [5] -0.85% | [6] 13.2%

COC(=O)C(Cc1ccccc1)NC(=O)Cn1ccnc1[N+](=O)[O-] (stereo not drawn)
inactive: [1] 9.65% | [2] -19.6% | [3] 15.2% | [4] 7.7% | [5] -16% | [6] -3.3%

O=C(CCCn1cnc([N+](=O)[O-])n1)NCCn1ccnc1[N+](=O)[O-]
inactive: [1] -3.1% | [2] -7.3% | [3] -10.3% | [4] -5.1% | [5] -13.6% | [6] -26.3%

Nc1ccc(C(=O)NN2C(=O)C(Cl)C2c2cc(Br)ccc2O)cc1 (stereo not drawn)
inactive: [1] 29.1% | [2] 11.6% | [3] 30.7% | [4] -32.1% | [5] 29.1% | [6] 10.8%

C(#Cc1c2ccccc2c(C#Cc2ccccc2)c2c(-c3ccccc3)cccc12)c1ccccc1
inactive: [1] -11.1% | [2] 13.1% | [3] -3.5% | [4] 4.05% | [5] 45.6% | [6] 24.5%

CCOC(=O)C(C#N)CCC(C)=O (stereo not drawn)
inactive: [1] -12.3% | [2] -11.1% | [3] 17.4% | [4] -24.4% | [5] -7.8% | [6] -28.6%

Nc1ncnc(N)c1NC(=O)c1cccc(C(=O)c2ccccc2)c1
inactive: [1] 2.85% | [2] 16.1% | [3] -10.7% | [4] -3.5% | [5] 0.85% | [6] 0.85%

COc1ccc(C2c3cc4c(cc3OC3(O)CCCC(=O)C23)OCO4)cc1 (stereo not drawn)
inactive: [1] -13.2% | [2] 15.3% | [3] 4.55% | [4] -39.3% | [5] 20.6% | [6] -7.4%

Cn1nnn2c(-c3ccccc3)nnc12
inactive: [1] 15.4% | [2] -2.45% | [3] -5.45% | [4] -10.8% | [5] 0.8% | [6] -5.3%

N[C@@H](CCC(=O)NC(Cc1ccccc1)C(=O)NCP(=O)(O)O)C(=O)O (stereo partly drawn)
inactive: [1] -60.9% | [2] -17.9% | [3] -45.9% | [4] -1.75% | [5] -10.5% | [6] -55.4%

CC(C)NCC(O)COc1c2ccccc2nc2ccccc12 (stereo not drawn)
inactive: [1] -8.65% | [2] -21.8% | [3] -24.2% | [4] -1.65% | [5] -20.1% | [6] 12.9%

Cc1cc(Cl)c(Cl)cc1NC(=O)c1ccccc1Cl
inactive: [1] 1.55% | [2] -11.3% | [3] 4% | [4] -9.25% | [5] 8.9% | [6] -5.25%

C=CCOC(=O)OCCO
inactive: [1] 5.95% | [2] -0.55% | [3] -2.8% | [4] -34.5% | [5] -5.5% | [6] -15.9%

CC1=C(O)c2cc3c(cc2C(=O)C1=O)OCO3
inactive: [1] -21.5% | [2] -0.95% | [3] -15% | [4] -15.6% | [5] -18.4% | [6] 26.9%

CC12CCC(Cl)(CC1O)C2(C)C (stereo not drawn)
inactive: [1] 1.9% | [2] 11.6% | [3] 1.15% | [4] 2.05% | [5] -6.9% | [6] -1.05%

Nc1cc(=O)[nH]c(N)n1
inactive: [1] 10.2% | [2] -23.9% | [3] -19.6% | [4] -83.9% | [5] -5% | [6] -21.9%

CSc1nc(NC2OCC(OC(C)=O)C(OC(C)=O)C2OC(C)=O)c2c(n1)OCC2=O (stereo not drawn)
inactive: [1] -17% | [2] -21.6% | [3] -21.6% | [4] 6.1% | [5] 13.4% | [6] -10.5%

NS(=O)(=O)c1ccc(NC2=CC(=O)C(=O)c3ccccc32)cc1
inactive: [1] -6.4% | [2] -5.6% | [3] -21.4% | [4] 2.4% | [5] -7.55% | [6] -11.6%

CCCCC(=O)OCC(=O)[C@]1(O)Cc2c(O)c3c(c(O)c2[C@@H](OC2CC(NC(=O)C(F)(F)F)C(O)C(C)O2)C1)C(=O)c1c(OC)cccc1C3=O (stereo partly drawn)
inactive: [1] 19.5% | [2] 21.3% | [3] 29.9% | [4] 4.9% | [5] 53% | [6] 30.8%

O=C(O)C(Br)C(Br)C(=O)Nc1cccc(Cl)c1 (stereo not drawn)
inactive: [1] 0.5% | [2] -47.2% | [3] 21.2% | [4] -27.8% | [5] 5.75% | [6] 20.2%
